Source: PubChem BioAssay AID1159580 (chemical genetic matrix, 2015)
The whole screen tested about 5,500 compounds, of which about 2,000 (36%) were called active. Inconclusive results (about 18%) are left out. Cut-off read from the data, not from the text of the source: active = normalized growth mostly below about 0.91 (no sharp cut-off); inconclusive = no clear call, values can overlap the other calls; inactive = mostly above about 0.92. The list shows a part of the results.

Assay: chemical genetic growth profiling, strain panel (AID 1159580);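 note: tested at 20 µM; growth read once vehicle control cultures reached saturation at 30 °C; 1 = growth at the plate median or of vehicle wells; lower values mean less growth of the strain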
Settings: S. cerevisiae deletion strains, growth OD
[1] = locus YHR030C, strain SLT2, active compounds read low
[2] = locus YHR079C, strain IRE1, active compounds read low
[3] = locus YJL095W, strain BCK1, active compounds read low
[4] = locus YJR066W, strain TOR1, active compounds read low
[5] = locus YLR113W, strain HOG1, active compounds read low
[6] = locus YNL183C, strain NPR1, active compounds read low
[7] = locus YOR231W, strain MKK1, active compounds read low
[8] = locus YPL256C, strain CLN2, active compounds read low

Measured: normalized growth

N#C/C(N=Cc1cc(Cl)cc(Cl)c1O)=C(\C#N)N=Cc1cc(Cl)cc(Cl)c1O
inactive: locus YAR019C, strain CDC15, active compounds read low 0.923 | locus YBL105C, strain PKC1, active compounds read low 0.929 | locus YBR135W, strain CKS1, active compounds read low 0.927 | locus YBR136W, strain MEC1, active compounds read low 0.917 | locus YBR160W, strain CDC28, active compounds read low 0.922 | locus YDL017W, strain CDC7, active compounds read low 0.923 | locus YDL028C, strain MPS1, active compounds read low 0.915 | locus YDL101C, strain DUN1, active compounds read low 0.954 | locus YDL108W, strain KIN28, active compounds read low 0.926 | locus YDL132W, strain cdc53, active compounds read low 0.943 | locus YDL214C, strain PRR2, active compounds read low 0.754 | locus YDR052C, strain DBF4, active compounds read low 0.936 | locus YDR054C, strain cdc34, active compounds read low 0.916 | locus YDR226W, strain ADK1, active compounds read low 0.925 | locus YER123W, strain YCK3, active compounds read low 0.735 | locus YER133W, strain GLC7, active compounds read low 0.725 | locus YFL009W, strain cdc4, active compounds read low 0.931 | locus YFL029C, strain CAK1, active compounds read low 0.929 | locus YFR003C, strain YPI1, active compounds read low 0.914 | locus YFR019W, strain FAB1, active compounds read low 0.912 | locus YFR028C, strain CDC14, active compounds read low 0.931 | locus YIL147C, strain SLN1, active compounds read low 0.914 | locus YJL128C, strain PBS2, active compounds read low 0.905 | locus YJR016C, strain ILV3, active compounds read low 0.93 | locus YKL067W, strain YNK1, active compounds read low 0.74 | locus YKL193C, strain SDS22, active compounds read low 0.922 | locus YML070W, strain DAK1, active compounds read low 0.747 | locus YMR001C, strain CDC5, active compounds read low 0.919 | locus YMR277W, strain FCP1, active compounds read low 0.92 | locus YNL006W, strain LST8, active compounds read low 0.93 | locus YNL161W, strain CBK1, active compounds read low 0.929 | [6] 0.587 | locus YNL207W, strain RIO2, active compounds read low 0.916 | locus YNL222W, strain SSU72, active compounds read low 0.937 | locus YOL078W, strain AVO1, active compounds read low 0.928 | locus YOL136C, strain PFK27, active compounds read low 0.769 | locus YOR329C, strain SCD5, active compounds read low 0.931 | locus YPL209C, strain IPL1, active compounds read low 0.934 | locus YPR025C, strain CCL1, active compounds read low 0.935 | locus YPR106W, strain ISR1, active compounds read low 0.923 | locus YPR111W, strain DBF20, active compounds read low 0.927 | strain NNK1, active compounds read low 0.908 | strain TSCII, active compounds read low 0.934
active: locus YDR477W, strain SNF1, active compounds read low 0.503 | locus YGR040W, strain KSS1, active compounds read low 0.621 | locus YGR052W, strain FMP48, active compounds read low 0.552 | locus YGR092W, strain DBF2, active compounds read low 0.129 | [1] 0.381 | [2] 0.397 | locus YHR082C, strain KSP1, active compounds read low 0.587 | locus YHR205W, strain SCH9, active compounds read low 0.415 | [3] 0.448 | locus YJL157C, strain FAR1, active compounds read low 0.664 | locus YJR066W, strain TOR1 (second series), active compounds read low 0.588 | [4] 0.414 | locus YKL048C, strain ELM1, active compounds read low 0.594 | locus YKL101W, strain HSL1, active compounds read low 0.538 | locus YKL203C, strain TOR2, active compounds read low 0.454 | [5] 0.509 | locus YLR133W, strain CKI1, active compounds read low 0.52 | locus YLR403W, strain SFP1, active compounds read low 0.457 | locus YMR205C, strain PFK2 (second series), active compounds read low 0.609 | locus YNL020C, strain ARK1, active compounds read low 0.403 | locus YNL307C, strain MCK1 (second series), active compounds read low 0.286 | locus YOR061W, strain CKA2, active compounds read low 0.349 | locus YOR119C, strain RIO1, active compounds read low 0.476 | [7] 0.475 | locus YPL031C, strain PHO85, active compounds read low 0.547 | locus YPL153C, strain RAD53, active compounds read low 0.538 | locus YPL204W, strain HRR25, active compounds read low 0.63 | [8] 0.503

COC(=O)N/N=C\c1c[n+]([O-])c2ccccc2[n+]1[O-]
inactive: locus YAL021C, strain ccr4, active compounds read low 0.985 | locus YAL026C, strain drs2, active compounds read low 0.999 | locus YAL030W, strain snc1, active compounds read low 0.982 | locus YBL061C, strain skt5, active compounds read low 0.975 | locus YBR009C, strain hhf1, active compounds read low 0.99 | locus YBR023C, strain chs3, active compounds read low 0.987 | locus YBR171W, strain sec66, active compounds read low 0.981 | locus YBR231C, strain swc5, active compounds read low 0.974 | locus YBR279W, strain paf1, active compounds read low 0.987 | locus YCL011C, strain gbp2, active compounds read low 0.992 | locus YCL016C, strain dcc1, active compounds read low 0.993 | locus YCL069W, strain vba3, active compounds read low 0.992 | locus YCR088W, strain abp1, active compounds read low 0.986 | locus YDL005C, strain med2, active compounds read low 0.98 | locus YDL040C, strain nat1, active compounds read low 0.989 | locus YDR001C, strain nth1, active compounds read low 0.998 | locus YDR069C, strain doa4, active compounds read low 0.978 | locus YDR137W, strain rgp1, active compounds read low 1.01 | locus YDR159W, strain sac3, active compounds read low 1.02 | locus YDR195W, strain ref2 0.985 | locus YDR297W, strain sur2, active compounds read low 0.983 | locus YDR334W, strain swr1, active compounds read low 1 | locus YDR335W, strain msn5, active compounds read low 0.983 | locus YDR392W, strain spt3, active compounds read low 0.986 | locus YEL003W, strain gim4, active compounds read low 0.975 | locus YEL037C, strain rad23, active compounds read low 0.998 | locus YEL061C, strain CIN8 (second series), active compounds read low 1 | locus YER015W, strain faa2, active compounds read low 0.972 | locus YER016W, strain bim1, active compounds read low 0.998 | locus YER111C, strain swi4, active compounds read low 0.984 | locus YER155C, strain BEM2 (second series), active compounds read low 0.982 | locus YFR010W, strain ubp6, active compounds read low 0.981 | locus YGL167C, strain pmr1, active compounds read low 0.978 | locus YGL173C, strain kem1, active compounds read low 0.981 | locus YGL227W, strain vid30, active compounds read low 0.987 | locus YGL240W, strain doc1, active compounds read low 0.974 | locus YGL253W, strain hxk2, active compounds read low 0.988 | locus YHR013C, strain ard1, active compounds read low 1.06 | locus YHR027C, strain rpn1, active compounds read low 0.995 | [1] 1.07 | [2] 1.04 | locus YHR142W, strain chs7, active compounds read low 0.988 | locus YJL092W, strain hpr5, active compounds read low 0.994 | locus YJL095W, strain BCK1 (second series), active compounds read low 0.973 | [3] 1.05 | locus YJL115W, strain asf1, active compounds read low 0.987 | locus YJL129C, strain trk1, active compounds read low 1.03 | locus YJL154C, strain vps35, active compounds read low 0.997 | locus YJL164C, strain tpk1, active compounds read low 0.976 | locus YJL166W, strain qcr8, active compounds read low 0.98 | [4] 0.905 | locus YKL160W, strain elf1, active compounds read low 0.973 | locus YKR026C, strain gcn3, active compounds read low 0.991 | locus YKR091W, strain srl3, active compounds read low 0.988 | locus YLL001W, strain dnm1, active compounds read low 0.991 | locus YLL026W, active compounds read low 0.98 | locus YLL041C, strain sdh2, active compounds read low 0.993 | locus YLR027C, strain aat2, active compounds read low 0.986 | [5] 1.06 | locus YLR221C, strain rsa3, active compounds read low 0.979 | locus YLR258W, strain gsy2, active compounds read low 0.985 | locus YLR262C, strain YPT6 (second series), active compounds read low 1 | locus YLR320W, strain mms22, active compounds read low 0.976 | locus YLR342W, strain FKS1, active compounds read low 0.997 | locus YLR357W, strain rsc2, active compounds read low 0.981 | locus YLR370C, strain arc18, active compounds read low 0.988 | locus YLR384C, strain iki3, active compounds read low 0.986 | locus YML120C, strain ndi1, active compounds read low 0.975 | locus YMR125W, strain sto1, active compounds read low 1.02 | locus YMR129W, active compounds read low 0.984 | locus YMR205C, strain PFK2, active compounds read low 0.988 | locus YMR231W, strain pep5, active compounds read low 0.969 | locus YNL071W, strain lat1, active compounds read low 0.995 | [6] 0.981 | locus YNL209W, strain ssb2, active compounds read low 0.987 | locus YNL248C, strain rpa49, active compounds read low 1 | locus YNL322C, strain KRE1 (second series), active compounds read low 0.993 | locus YNR049C, strain mso1, active compounds read low 0.983 | locus YOR001W, strain rrp6, active compounds read low 0.989 | locus YOR070C, strain gyp1, active compounds read low 0.979 | locus YOR080W, strain dia2, active compounds read low 0.985 | locus YOR083W, strain WHI5, active compounds read low 0.983 | locus YOR106W, strain vam3, active compounds read low 0.943 | [7] 1.05 | locus YOR265W, strain rbl2, active compounds read low 0.985 | locus YOR270C, strain vph1, active compounds read low 0.864 | locus YOR290C, strain snf2, active compounds read low 0.996 | locus YPL051W, strain arl3, active compounds read low 0.918 | locus YPL078C, strain atp4, active compounds read low 0.971 | locus YPL106C, strain sse1, active compounds read low 0.986 | locus YPL240C, strain hsp82, active compounds read low 0.991 | [8] 1.09
active: locus YMR058W, strain fet3, active compounds read low 0.883
